Bioassay records deposited in PubChem by Sanford-Burnham Center for Chemical Genomics.
Cardio protect: protects H9c2 cardiomyocytes from peroxide injury. H2O2 injury protection, ATPLite, 2 h. protection from H2O2 cell death, % at 20 µM. 0.63% of 360,000 active;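 active = compounds giving at least 50% protection of heart cells from peroxide-induced death in the single-dose screen, raw or plate-pattern-corrected value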;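 note: 0% = DMSO wells with peroxide and 100% = DMSO wells without peroxide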
PfG6PD inh: PfG6PD (Plasmodium falciparum) enzyme inhibition. PfGluPho enzyme, NADPH resazurin-diaphorase fluorescence. 0.78% of 350,000 active. inhibition, % at 20 µM;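 active = inhibition reaching at least a set limit at 20 µM in the primary screen, cut at about 59% in these data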;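 note: 0% = DMSO wells with substrate and 100% = DMSO wells lacking glucose-6-phosphate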
NadD inh: inhibitors of Staphylococcus aureus NadD | purified NadD enzyme, colorimetric absorbance read-out | inhibition, % at 20 µM | 0.78% of 360,000 active | AID 602399; in the data active = inhibition above about 26%
A3G deaminase: APOBEC3G (human) deaminase inhibition. AID 493012. 0.28% of 330,000 active. recombinant A3G, ssDNA deamination FAM/TAMRA fluorescence. inhibition, % at 20 µM;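 active = inhibition of at least 40% at 20 µM, with no more than 30% in the related APOBEC3A deaminase screen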;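 note: plate controls were DMSO wells with A3G for no effect and wells lacking A3G enzyme for full effect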
Target sequence (Q9HC16 whole entry, looked up): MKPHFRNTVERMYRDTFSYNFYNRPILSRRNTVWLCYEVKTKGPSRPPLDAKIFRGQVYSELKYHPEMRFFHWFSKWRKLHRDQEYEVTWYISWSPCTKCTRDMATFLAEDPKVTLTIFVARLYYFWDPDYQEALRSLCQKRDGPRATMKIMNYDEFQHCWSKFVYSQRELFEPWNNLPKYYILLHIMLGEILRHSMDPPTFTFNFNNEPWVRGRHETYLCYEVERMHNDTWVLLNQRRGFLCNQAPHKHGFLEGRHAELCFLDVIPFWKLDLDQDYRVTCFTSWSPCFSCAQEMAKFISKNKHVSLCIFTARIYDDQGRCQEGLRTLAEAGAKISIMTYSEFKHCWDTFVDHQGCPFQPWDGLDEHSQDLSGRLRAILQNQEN
APOBEC3A inh: human APOBEC3A DNA deaminase inhibition; P31941; recombinant A3A, FAM/TAMRA ssDNA deamination fluorescence; inhibition, % at 20 µM; 0.41% of 330,000 active;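 active = at least 40% inhibition at 20 µM here, with at most 30% in a related deaminase screen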;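 note: plate controls were A3A with DMSO for no effect and wells lacking A3A enzyme for full effect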
Target sequence (P31941 whole entry, looked up): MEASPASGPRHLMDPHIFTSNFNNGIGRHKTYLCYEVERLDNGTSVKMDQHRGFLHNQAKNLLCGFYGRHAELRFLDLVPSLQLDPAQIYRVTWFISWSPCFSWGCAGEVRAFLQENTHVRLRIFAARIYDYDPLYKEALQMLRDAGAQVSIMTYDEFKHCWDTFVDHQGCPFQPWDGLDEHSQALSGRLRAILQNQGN
H9c2 TAG inh: inhibitors of triacylglycerol accumulation | H9c2 cells, Nile Red lipid (TAG) fluorescence; cells loaded with 200 µM oleic acid | 0.66% of 230,000 active | AID 651582 | inhibition, % at 12.5 µM;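 active = pattern-corrected inhibition of lipid staining of at least 50% with the nuclear-stain viability signal not falling by more than 50%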;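 note: 0% = DMSO wells and 100% = triacsin C control wells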
NadD inh conf: confirmation of Staphylococcus aureus NadD inhibitors. shares compounds with NadD inh. AID 624309. inhibition, % at 20 µM. 13% of 2,000 active. purified S. aureus NadD, colorimetric enzyme assay; in the data active = inhibition mostly above about 42%, no sharp cut-off; inactive = mostly below about 42%
* hit, by the source's call; · = no result shown. Compounds with a hit are over-represented: about 2.9% of the library has one in this group of screens.

SMILES	Cardio protect	PfG6PD inh	NadD inh	A3G deaminase	APOBEC3A inh	H9c2 TAG inh	NadD inh conf
O=C(COc1ccc(Cl)cc1Br)Nc1nnc(C2CC2)s1	-0.9	-5.9	9.3	-5.3	5.0	7.5	·
O=C(CCl)N(Cc1ccccc1)c1ccccc1	-13.4	2.1	2.8	0.6	2.5	34.3	·
CCCN(CCC)C(C)C(=O)NCC1(c2ccccc2)CCCC1 (stereo unspecified)	-20.7	-2.4	-3.6	-2.6	-1.1	0.8	·
C(=N\n1cnc2ccccc21)/c1cccnc1	4.8	-7.0	-6.9	-1.2	0.7	·	·
COC(=O)c1c(NC(=O)COC(=O)c2ccc(NC(=O)CC#N)cc2)sc2c1CCCCC2	-5.7	7.6	81.6*	-3.3	6.2	4.4	24.8
C#CCN(C[C@H]1[C@H](OC(=O)NCc2ccccc2)[C@H](OC(=O)NCc2ccccc2)C[C@H]2C(=O)N(c3ccccc3)C(=O)[C@@H]12)S(=O)(=O)c1ccc(C)cc1	4.3	-3.0	34.8*	·	·	-4.3	48.2*
COc1ccc(C(=O)[C@H]2[C@H]3C(=O)N(c4ccc(OC(C)=O)cc4)C(=O)[C@H]3C3C=CC=NN32)cc1 (stereo partly specified)	-8.3	0.9	13.3	2.7	1.1	2.9	·
Cc1cc(-c2csc(NC(=O)c3ccc(C#N)cc3)n2)c(C)n1Cc1ccccc1	-0.3	-17.0	34.5*	-3.7	-3.4	·	26.5
CCC(C(=O)Oc1c(C(C)C)cccc1C(C)C)c1ccccc1 (stereo unspecified)	-7.9	7.0	2.1	-8.2	-0.9	-14.4	·
O=C(Nc1ccc(Cl)cc1)[C@@H]1[C@@H]2C(=O)N(c3ccc4ccccc4c3)C(=O)[C@@H]2[C@H]2C=CC=NN21	-6.7	-0.5	56.6*	-0.3	-0.6	-21.4	30.6
Clc1cccc(Cc2c(-c3ccco3)nc3ccc(Br)cn23)c1	-3.8	·	41.2*	·	·	·	13.3
CC1=C(C(=O)N2CCCCCC2)CC(CC(=O)NCCN2CCOCC2)C(=O)N1CCCN1CCCC1=O (stereo unspecified)	·	·	8.7	·	·	·	·
COC(=O)C1(NC(=O)NC2CCCCC2)CCCCC1	-1.2	-3.0	0.7	-6.9	-3.3	3.4	·
CC(C)(O)c1ccccc1CC[C@@H](SCC1(CC(=O)O)CC1)c1cccc(/C=C/c2ccc3ccc(Cl)cc3n2)c1	-20.5	-16.1	50.7*	-5.2	-3.5	0.8	55.6*
COc1ccc2ccccc2c1/C=N/NC(=O)c1nnn(-c2nonc2N)c1C(C)C	20.4	41.5	33.4*	19.8	-1.6	·	41.7*
NS(=O)(=O)c1cccc(NC(=O)CN2CCc3ccccc32)c1	-1.5	6.1	37.7*	-1.9	-3.1	2.3	-3.6
CCn1cc(/C=N/NC(=O)c2cc3c(ccc4ccccc43)o2)c2ccccc21	0.0	23.5	35.5*	-3.6	4.7	9.8	48.5*
Cc1ccc2[nH]c(=O)c(C3C(C#N)=C(N)Oc4c3ccc3cccnc43)cc2c1 (stereo unspecified)	64.4*	19.1	45.5*	-2.3	-1.5	-19.6	21.2
COc1ccccc1NC(=O)c1cc2c(cc1Cl)N1CCCCCC1=NS2(=O)=O	-4.4	-5.9	-1.9	-2.4	-2.9	7.1	·
NS(=O)(=O)c1ccc(CCNC(=O)C(=O)c2cn(CC(=O)N3CCCC3)c3ccccc23)cc1	4.1	-7.5	6.4	-6.3	-1.9	5.4	·
CCOc1ccc2nc(SCC(=O)Nc3ccc(S(=O)(=O)N4CCCC4)cc3)c(C)cc2c1	-2.6	-5.9	16.5	-2.6	2.7	24.4	·
CC(NC(=O)CN1CCOCC1)c1ccccc1 (stereo unspecified)	-0.4	-5.5	-2.2	-12.6	-3.2	·	·
COc1ccc(Cl)cc1NC(=O)CN(C)C(=O)Cc1ccsc1	1.8	24.7	0.1	-8.6	21.7	19.6	·
Cc1ccc(-n2nc3c(c2NC(=O)c2ccc(Br)o2)CSC3)c(C)c1	-2.6	-10.8	85.2*	-6.6	-3.0	·	62.3*
Cc1ccc(Cn2c(/C=C/c3ccco3)nc3ccccc32)cc1	-6.1	44.0	31.7*	-2.9	-2.0	·	41.0
SMILES	Cardio protect	PfG6PD inh	NadD inh	A3G deaminase	APOBEC3A inh	H9c2 TAG inh	NadD inh conf
CC(C)=CCC/C(C)=C/CNC(=O)C[C@H]1C[C@H](C(=O)N(C(C)C)C(C)C)[C@@]2(C)c3[nH]c4cc(-c5ccco5)ccc4c3CCN2C1=O	-11.2	22.7	33.5*	-1.0	-0.9	14.8	-1.6
CC(NC(=O)CNC(=O)[C@@H]1Cc2ccccc2CN1)c1ccccc1 (stereo partly specified)	-1.4	-13.5	-3.3	-1.6	-2.1	·	·
CCCN(CCC)S(=O)(=O)c1ccc(C(=O)NNc2nc(-c3ccccc3)c3cc(Br)ccc3n2)cc1	4.8	-31.6	36.0*	-2.5	2.7	·	3.1
COc1ccc(Cl)cc1C(=O)NNC(=O)CNC(=O)c1ccc(C)s1	-1.3	-10.0	-3.1	-6.8	-2.7	-3.0	·
Cc1cc(C)c2nc(NNC(=O)c3cc(-c4cccs4)nc4ccccc34)sc2c1	56.2*	-2.7	50.8*	-11.2	-3.3	22.1	2.0
Cc1ccccc1-n1c(SCC(=O)N/N=C/C=C/c2ccccc2[N+](=O)[O-])nc2ccccc2c1=O	-3.9	-1.4	32.7*	-4.9	-5.2	-6.4	17.9
COc1cccc(/C=N/NC(=O)c2ccc(-c3ccccc3)cc2)c1O	29.8	-7.2	15.2	-8.2	-1.2	34.3	·
Cc1ccc(-n2nc3c(c2NC(=O)/C=C\c2ccc4c(c2)OCO4)CSC3)c(C)c1	-2.2	15.7	30.6*	-12.0	-3.6	-1.2	56.7*
Cc1ccc(S(=O)(=O)c2cc3c(=O)n4ccccc4nc3n(Cc3ccco3)c2=N)cc1	3.8	9.8	43.3*	17.8	13.8	·	25.6
CC(=O)c1cccc2c1OC(C)C(=O)N2Cc1ccc(Cl)cc1 (stereo unspecified)	0.0	·	-3.5	·	·	17.4	·
COc1ccccc1NC(=O)c1cc2c(CO)cnc(C)c2oc1=Nc1cccc(C(N)=O)c1	49.1	13.3	-7.7	-7.9	-1.0	·	·
O=C(COC(=O)c1ccccc1C(=O)c1ccccc1)NCc1ccc(F)cc1	-9.4	8.4	-4.1	-4.4	4.7	-1.1	·
N#CCC(=O)N/N=C/c1cc(Br)ccc1OCc1cccc2ccccc12	-0.6	17.2	25.9*	-8.8	-3.3	·	28.8
COc1ccc(NC(=O)C2CCCN(S(C)(=O)=O)C2)cc1OC (stereo unspecified)	3.7	6.6	-4.3	-7.7	-2.8	·	·
COc1ccc(/C=C/C(=O)OC2CCCCC2CN(C)C)cc1 (stereo unspecified)	4.7	-8.0	-5.8	3.0	6.4	1.7	·
Cc1cc(C)c2[nH]c(C)c(CN3CCCCCC3)c(=O)c2c1	12.0	-5.3	1.0	-0.6	0.6	·	·
COc1ccc(Nc2nc(-c3cccs3)cs2)cc1	·	27.1	·	-3.5	-1.8	·	·
Cc1cccc(NC(=O)c2nc[nH]c2C(=O)NCCN(CCNC(=O)c2[nH]cnc2C(=O)Nc2cccc(C)c2)CCNC(=O)c2[nH]cnc2C(=O)Nc2cccc(C)c2)c1	7.5	18.0	41.9*	-3.0	-0.2	·	-1.4
